Results from PubChem BioAssay AID624291 (National Center for Advancing Translational Sciences (NCATS), 2012).
About 220 (0.063%) of roughly 350,000 compounds were called active. About 4% were inconclusive and are not listed. Many of the other results were omitted from the sample, so actives are more common in it than they were. Unmarked numbers belong to inactive results. The call rests on the fitted dose curve; in most records, active means well fitted activation curve with a large enough effect; inconclusive means small, poorly fitted or top-dose-only effect; inactive means no such curve, though single readings can be large or run the other way.

test: qHTS for Activators of Integrin-Mediated Alleviation for Muscular Dystrophy; conditions: alpha7betagal myoblasts, beta-gal FDG fluorescence, 48 h; series mostly up to 38.3 µM; activation: at the top concentration; further: nearly all actives have a fitted effect of over 60% in size;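 on activation: 100% = response of the positive control SU9516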
Source text: Integrins are a diverse family of transmembrane cell surface receptors that mediate interactions between cells and the extracellular matrix. These heterodimeric proteins are composed of alpha and beta subunits and the a7b1 interacts with laminin in the extracellular matrix and actin of the cell cytoskeleton. Both chains contribute to ligand binding, but the alpha chain mediates the specificity of the interaction. The alpha7beta1 integrin is a major laminin receptor in skeletal, cardiac and vascular smooth muscle. Mutations in the alpha7 integrin gene are responsible for muscular dystrophy in both humans and mice. The alpha7beta1 integrin is also a major modifier of muscle disease progression in various muscle diseases including Duchenne muscular dystrophy, Fukuyama muscular dystrophy and merosin deficient congenital muscular dystrophy type 1A. […] Transcriptional regulation of the alpha7 integrin gene is poorly understood and probably involves multiple transcription factors. The goal of identifying small molecules that enhance alpha7 integrin expression is two-fold: firstly, such molecules would help us gain insight into the complex transcriptional control of alpha7 integrin. It is known that alpha7 integrin expression is tightly controlled during various stages of development, disease and in response to external stimuli. The second goal of the project is to translate the above finding into a therapeutic strategy for muscular dystrophy. […] Thus this project aims to discover small molecule probes that would not only help in gaining a better understanding of the complex regulatory mechanism of alpha7 integrin expression, but also lead to development of pharmacological agents to fight muscular dystrophy. NIH Chemical Genomics Center [NCGC] NIH Molecular Libraries Probe Centers Network [MLPCN] MLPCN Grant: NS058429 Assay Submitter (PI): Dean Burkin, University of Nevada School of Medicine
A total of 250 alpha7betagal+/- myoblasts at passage 13 were dispensed using a mulitdrop from Thermo into black low base tissue culture treated microclear aurora plates in 6 ul media containing DMEM without phenol, 5% FBS, 1x GluMax and 1x Penicillin/Streptomycin. The plates were incubated 16-24 hr at 37C, 5% CO2, 95% humidity covered with low evaporation stainless steel lids from Kalypsys. Compounds were then dispensed using a Kalypsys pintool to deliver 23 nl/well compounds in DMSO (diluted into 6 uL resulting in a 1:260 dilution of compound). The control compound used was the cdk2 inhibitor SU9516 from Tocirs (found in the initial LOPAC screen). The plates were incubated for 48 hours at 37C, 5% CO2, 95% humidity using the same stainless steel lids. After incubation with compound, 5 ul of the media was aspirated using the Kalypsys washer/dispenser and 3 ul of the Mammalian Protein Extraction Reagent (MPER) lysis buffer (Thermo Fisher) was added. The plates were spun at 2000 rpms to remove bubbles and an initial capture was acquired on the Viewlux (Perkin Elmer) with exciation at 480 nm and emission at 540 nm for 25 seconds to omit any auto fluorescent compounds. The plates were then incubated for 10 minutes at room temperature. After incubation, 3 ul of 125 uM Fluorescein di-galactoside (FDG) (Marker Gene Technologies) diluted in PBS with 2 mM MgCl2 and 0.2% betamercaptoethanol (BME) was added, the plates were spun at 2000 rpms and incubated for 30 minutes at room temperature. The plates were again read on the Viewlux with exciation at 480 nm and emission at 540 nm for 25 seconds.
Potency means the concentration at half of the fitted maximal effect.

SMILES	activation [%]	Potency
C[C@@H]1CN([C@@H](C)CO)C(=O)CCCn2cc(nn2)CO[C@H]1CN(C)S(=O)(=O)c1ccc(-n2cccn2)cc1	-6.63	–
CCc1ccccc1NC(=O)CN1CCN(C(=O)c2cc(C3CC3)nn2-c2ccccc2)CC1	2.65	–
Cc1ccc(S(=O)(=O)N2C[C@@H](C)[C@]3(C2)[C@H](O)[C@H](OC(=O)NCc2ccccc2)C[C@H]2C(=O)N(c4ccccc4)C(=O)[C@H]23)cc1	-13.2	–
CCOc1ccc(S(=O)(=O)NCCC(=O)NNC(=O)c2ccc(F)cc2)cc1	16.7	–
CCc1nnc(NC(=O)[C@@H](NC(=O)c2cccc(C)c2)C(C)C)s1	-7.54	–
CCN1CCN(CCNC(=O)c2ccc3c(c2)NC(=O)/C(=C\c2cccc(Cl)c2)S3)CC1	18.1	–
C[C@H](CO)N1C[C@H](C)[C@@H](CN(C)Cc2ccc3c(c2)OCO3)OCc2cnnn2CCCC1=O	-0.6	–
CC(C)(C)NC(=O)C(=O)NN=C1CCCCCCC1	8.01	–
COc1ccc(-c2c(C#N)cnc(C)c2C)c(O)c1OC	4.61	–
Cn1ncc([N+](=O)[O-])c1C(=O)Nc1cc(Cl)ccc1Cl	-4.11	–
CCN(CC)C(=O)C1=C(C)N(Cc2ccc(OC)cc2)C(=O)C(CC(=O)NCc2ccco2)C1 (stereo not given)	12.9	–
COc1ccc(-c2ccc3[nH]c4c(c3c2)CCN2C[C@H]3[C@H](C)ON(C)[C@H]3C[C@@H]42)cc1	-35.2	–
Cc1ccc(NC(=O)c2ccco2)cc1	-15.4	–
CC1CCCC(NC(=O)COC(=O)c2ccccc2C(=O)N(C)C2CCCCC2)C1C (stereo not given)	-0.167	–
Cc1ccc(S(=O)(=O)N2CCOCC2)cc1NC(=O)c1ccncc1	-8.16	–
C[C@@H]1CN([C@@H](C)CO)C(=O)CCCn2nncc2CO[C@H]1CN(C)C(=O)Nc1ccc(C(F)(F)F)cc1	-2.12	–
COCCNC(=O)CSc1nc(N)c(NC(=O)c2ccco2)c(=O)[nH]1	12.7	–
COc1ccc(OC)c(NC(=O)C2CCCN2S(=O)(=O)c2ccc3c(c2)CC(C)N3C(C)=O)c1 (stereo not given)	5.18	–
COc1ncnc2c1ncn2CCCNCCN1CCOCC1	-5.29	–
CNC(=O)c1ccc(CN(C)C(=O)c2cc(C3CC3)nc3c2cnn3C(C)C)cc1	13.8	–
O=C(CSc1ncn[nH]1)Nc1nc2c(F)c(F)c(F)cc2s1	17.7	–
O=C(O)C1=C(C(=O)O)C2CCC1C2	12.3	–
Cc1cc2cc3n(c2nn1)N=C(Cl)CC3	-60.5	–

SMILES	activation [%]	Potency
COc1ccc(-c2ccc(CN3C(CC(C)C)C(=O)N(Cc4cn(CC5CCCCC5)nn4)CCS3(=O)=O)cc2)cc1 (stereo not given)	-40.1	–
CCOc1cc(/C=N/NC(=O)c2ccncc2)cc(Br)c1O	4.83	–
CCOC(=O)c1cnn2c(SC)ncnc12	-0.493	–
O=C(Nc1ccc2c(c1)[C@@H]1C[C@@H](CC(=O)N3CCCCC3)O[C@@H](CO)[C@@H]1O2)NC1CCCCC1	-1.68	–
CC(=NNC(N)=O)C1CC2CCC1CC2 (stereo not given)	20.4	–
O=C(CCc1ccc(O)cc1)NN=Cc1cc(Br)ccc1O	-56	–
OCC1OC(n2cnc3c(N4CCCC4)ncnc32)C(O)C1O (stereo not given)	28	–
Cc1ccn(CC(=O)NC2CCCN(Cc3ccccc3F)C2)n1 (stereo not given)	-2.09	–
COc1ccccc1C(=O)NC(=S)Nc1ccc(N2CCOCC2)cc1	13.2	–
O=C(NCCOc1ccccc1)N1[C@H]2CC[C@@H]1C=C(c1ccc(F)cc1OCc1ccccc1)C2	-42.9	–
CC1(C2CC2)NC(=O)N(CC(=O)N2CCN(c3ccccc3F)CC2)C1=O (stereo not given)	15.2	–
CC(C)c1cc(C(=O)NC2CCCCCC2)c2ccccc2n1	-16.5	–
Cn1c(CCN2CCN(c3ccccn3)CC2)nc2cc(NS(=O)(=O)c3ccc(F)cc3)ccc21	-19.2	–
Cc1cccc(C(=O)N[C@H](C(=O)NCc2cccs2)C(C)C)c1	2.9	–
C=CCn1nc(C(=O)OCC)cc1-c1sc(NC(=O)c2ccccc2)nc1C	2.38	–
C#Cc1cc(N2CCN(C(=O)c3ccoc3)CC2)n2nc(-c3cccc(Cl)c3)cc2n1	-66.7	–
CC(OC(=O)c1cccc(S(=O)(=O)N2CCOCC2)c1)C(=O)NCC1CCCCC1 (stereo not given)	-9.35	–
Cc1ccn2c(-c3csc(Nc4ccc(C(=O)O)cc4)n3)c(C)nc2c1	-1.17	–
Cc1ccc(CN(C)C[C@@H]2OCc3cnnn3CCCC(=O)N([C@@H](C)CO)C[C@H]2C)cc1	10.6	–
C[C@@H]1CN([C@H](C)CO)S(=O)(=O)c2ccc(C#CC3CCCCC3)cc2O[C@H]1CN(C)C(=O)Cc1ccncc1	-44.2	–
COc1ccc(S(=O)(=O)N2CCC(C(=O)NCCC(=O)Nc3ccccc3OC)CC2)cc1	-6.92	–
CCN(CC)CCN(C(=O)c1ccc2c(c1)CCCC2)c1nc2c(OC)cccc2s1	-13.2	–
Nc1cc(=O)c2[nH]cnc2[nH]1	9.52	–

SMILES	activation [%]	Potency
CN(C)C(CNC(=O)c1cccc(S(=O)(=O)N2CCc3ccccc3C2)c1)c1ccccc1 (stereo not given)	-22.3	–
Cc1ccc(CCNC(=O)CN2C(=O)CSc3ccc(S(=O)(=O)N4CCOCC4)cc32)cc1	-2.83	–
CSc1ncccc1C(=O)N1CCCC(Nc2ccc(F)c(F)c2)C1 (stereo not given)	5.37	–
C[C@H](CO)N1C[C@H](C)[C@@H](CN(C)S(=O)(=O)c2ccc(Oc3ccccc3)cc2)OCc2cn(nn2)CCCC1=O	-14.8	–
O=C(Nc1cc(F)ccc1F)c1ccc2c(=O)n3c(nc2c1)CCC3	21.5	–
C/C(=N\NC(=S)NC(C)C)c1ccc(C(C)(C)C)cc1	0.502	–
Cc1cc(Cl)ccc1C(=O)C1CCCN(C(=O)c2ccc3c(c2)OCO3)C1 (stereo not given)	16.5	–
C[C@@H]1CN([C@H](C)CO)C(=O)c2cc(-c3ccc(F)cc3)cnc2O[C@H]1CN(C)C(=O)c1ccc(F)cc1	10.8	–
Cc1ccc(S(=O)(=O)N2C[C@H]3n4c(=O)ccc(=O)n4C[C@H](OC(=O)NC4CCCC4)[C@@]3(O)C2)cc1	2.66	–
Cc1ccccc1C#CC1=CC(=O)CC(C)(C)C1	-16.2	–
CC(=O)Nc1ccc2nc(NC(=O)CS(=O)(=O)c3ccc(F)cc3)sc2c1	-3.68	–
O=C1c2ccccc2-c2ccccc2NC1O (stereo not given)	-4.86	–
CCN(CC)C(=O)C1=C(C)N(Cc2ccc(F)cc2)C(=O)C(CC(=O)NCc2cccc3ccccc23)C1 (stereo not given)	13.7	–
NC(=S)NN=Cc1ccc(OC(=O)COc2cc(Cl)c(Cl)cc2Cl)cn1	-51.9	–
CCCCCCNC(=O)O[C@H]1CN(C(=O)OC(C)C)N(C(=O)OC(C)C)[C@@H]2CN(S(=O)(=O)c3ccc(C)cc3)C[C@]12O	-22.2	–
CCOC(=O)c1cc(-c2sc(NC(=O)c3ccccc3)nc2C)n(Cc2ccccc2)n1	-56.7	–
COc1cccc(NC(=O)N(C)C[C@@H]2Oc3ncc(Br)cc3C(=O)N([C@@H](C)CO)C[C@H]2C)c1	-11.6	–
CCCCCCN1C[C@@H](O)[C@H](n2cc(COC(=O)c3ccccc3)nn2)C[C@@H]1c1ccc(Cl)cc1	12.9	–
CC(=O)c1ccccc1NC(=O)COC(=O)C1COc2ccccc2O1 (stereo not given)	2.31	–
COCOCCn1cc(CN2CCS(=O)(=O)N(Cc3ccc(-c4ccccc4)cc3)C(CC(C)C)C2=O)nn1 (stereo not given)	-33.9	–
O[C@@H]1C[C@H](c2ccccc2)N(Cc2cccs2)C[C@H]1n1cc(C2CC2)nn1	8.05	–
O=C(NN=Cc1ccc2c(c1)CCC2)c1ccccc1O	-8.45	–
CCC(Oc1ccccc1)C(=O)OCC(=O)Nc1c(C)nn(-c2ccccc2)c1C (stereo not given)	-14.5	–

SMILES	activation [%]	Potency
CSC1=NN(c2ccccc2)CN(c2ccccc2)N1C	21.1	–
CCCCN(C(C)=O)c1ccc2c(c1)C1CC2CCN1Cc1ccccc1 (stereo not given)	-16.5	–
CC(C)NC(=S)NN=C1CCCCCCCCCCC1	–	3.16 µM (active)
O=C(OCc1ccccc1)N1CCC2CC1c1ccc(-c3ccc4c(c3)OCO4)cc12 (stereo not given)	-15.9	–
COc1ccc(NC(=O)N(C)C[C@H]2Oc3ncc(C#C[C@@H](C)O)cc3C(=O)N([C@H](C)CO)C[C@H]2C)cc1	0	–
C[C@@H]1CN([C@H](C)CO)S(=O)(=O)c2ccc(C#C[C@@H](C)O)cc2O[C@@H]1CN(C)Cc1ccc(-c2ccccc2)cc1	-7.19	–
C[C@H](CO)N1C[C@H](C)[C@@H](CN(C)C(=O)c2cnccn2)Oc2ncc(Br)cc2C1=O	-23.7	–
COc1cc(C(=O)OCCCN2CCOCC2)cc(OC)c1OC	-16.1	–
CC1(C)OC(=O)C2=C(CC(c3ccccc3)OC2CCc2ccccc2)O1 (stereo not given)	-10.7	–
Cc1ccc(NC(=O)Cn2sc3ccccc3c2=O)cc1	-59	–
CCc1nnc(NC(=O)c2ccco2)s1	-11.4	–
CC1(C)CN(CCc2ccccc2)C(=O)[C@H]1CC(=O)Nc1ccc(Br)cc1	-10.9	–
CCOC(=O)c1cc(-c2sc(NC(=O)c3ccccc3)nc2C)n(-c2ccc(Br)cc2)n1	9.91	–
COc1ccccc1-c1n[nH]nc1C1=CC(=O)CC(C)(C)C1	-9.71	–
Cc1ccc(-c2ccc(CN3C(C(C)C)C(=O)N(Cc4cn(CCC5OCCO5)nn4)CCS3(=O)=O)cc2)cc1 (stereo not given)	-36.9	–
c1ccc2c(c1)nnn2-c1ccncc1	0.175	–
C[C@H]1CN([C@@H](C)CO)C(=O)c2cc(C3=CCCCC3)cnc2O[C@@H]1CN(C)C(=O)Cc1ccccc1	9.58	–
CSc1ncnc2c1ncn2CCCNCc1ccco1	-0.506	–
CCOC(=O)C1CCN(C(=O)c2ccc3c(=O)n4nc(Nc5ccccc5CC)sc4nc3c2)CC1	-27.7	–
O=C(NCCN1CCOCC1)C1CCN(S(=O)(=O)c2ccccc2)CC1	11.1	–
CC1(C)CC(=O)C=C(c2ccccc2CO)C1=O	-11.1	–
